# What was measured:
# [1] = target: Death-associated protein kinase 1 (Homo sapiens) (UniProt P53355); settings: at 1 µM;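 also: each value is a mean inhibition figure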
# [2] = target: T1, Serine/threonine-protein kinase DCLK2 (Homo sapiens) (UniProt Q8N568); settings: at 0.1 µM
# T1 sequence (whole entry): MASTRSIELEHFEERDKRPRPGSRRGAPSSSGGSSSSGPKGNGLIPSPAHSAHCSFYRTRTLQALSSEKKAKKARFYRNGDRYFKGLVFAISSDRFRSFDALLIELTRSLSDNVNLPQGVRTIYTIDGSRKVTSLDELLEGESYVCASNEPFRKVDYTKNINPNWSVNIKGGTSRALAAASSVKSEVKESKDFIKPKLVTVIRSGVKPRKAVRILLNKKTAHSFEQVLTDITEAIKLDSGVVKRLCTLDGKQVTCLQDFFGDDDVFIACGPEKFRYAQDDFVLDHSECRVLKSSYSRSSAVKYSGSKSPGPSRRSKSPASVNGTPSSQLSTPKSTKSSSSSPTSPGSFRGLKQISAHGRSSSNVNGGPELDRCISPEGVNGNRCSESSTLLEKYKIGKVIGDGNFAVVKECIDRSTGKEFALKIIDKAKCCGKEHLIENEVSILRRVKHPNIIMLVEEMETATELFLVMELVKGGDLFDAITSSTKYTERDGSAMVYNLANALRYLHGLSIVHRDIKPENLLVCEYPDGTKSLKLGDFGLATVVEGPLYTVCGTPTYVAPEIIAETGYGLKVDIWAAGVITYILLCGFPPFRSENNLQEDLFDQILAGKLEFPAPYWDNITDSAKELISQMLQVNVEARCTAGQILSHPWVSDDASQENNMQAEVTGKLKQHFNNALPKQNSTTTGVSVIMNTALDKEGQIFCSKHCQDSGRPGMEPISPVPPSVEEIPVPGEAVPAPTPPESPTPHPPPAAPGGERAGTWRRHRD
# [3] = target: T1, Serine/threonine-protein kinase DCLK2 (Homo sapiens); settings: at 1 µM
# [4] = target: MAP kinase-activated protein kinase 2 (Homo sapiens) (UniProt P49137); settings: at 0.1 µM
# [5] = target: MAP kinase-activated protein kinase 2 (Homo sapiens) (UniProt P49137); settings: at 1 µM
# [6] = target: MAP kinase-activated protein kinase 3 (Homo sapiens) (UniProt Q16644); settings: at 0.1 µM
# [7] = target: MAP kinase-activated protein kinase 3 (Homo sapiens) (UniProt Q16644); settings: at 1 µM
# [8] = target: Serine/threonine-protein kinase MARK1 (Homo sapiens) (UniProt Q9P0L2); settings: at 0.1 µM
# [9] = target: Serine/threonine-protein kinase MARK1 (Homo sapiens) (UniProt Q9P0L2); settings: at 1 µM
# [10] = target: MAP/microtubule affinity-regulating kinase 3 (Homo sapiens) (UniProt P27448); settings: at 0.1 µM
# [11] = target: MAP/microtubule affinity-regulating kinase 3 (Homo sapiens) (UniProt P27448); settings: at 1 µM
# [12] = target: T2, MAP/microtubule affinity-regulating kinase 4 (Homo sapiens) (UniProt Q96L34); settings: at 0.1 µM
# T2 sequence (whole entry): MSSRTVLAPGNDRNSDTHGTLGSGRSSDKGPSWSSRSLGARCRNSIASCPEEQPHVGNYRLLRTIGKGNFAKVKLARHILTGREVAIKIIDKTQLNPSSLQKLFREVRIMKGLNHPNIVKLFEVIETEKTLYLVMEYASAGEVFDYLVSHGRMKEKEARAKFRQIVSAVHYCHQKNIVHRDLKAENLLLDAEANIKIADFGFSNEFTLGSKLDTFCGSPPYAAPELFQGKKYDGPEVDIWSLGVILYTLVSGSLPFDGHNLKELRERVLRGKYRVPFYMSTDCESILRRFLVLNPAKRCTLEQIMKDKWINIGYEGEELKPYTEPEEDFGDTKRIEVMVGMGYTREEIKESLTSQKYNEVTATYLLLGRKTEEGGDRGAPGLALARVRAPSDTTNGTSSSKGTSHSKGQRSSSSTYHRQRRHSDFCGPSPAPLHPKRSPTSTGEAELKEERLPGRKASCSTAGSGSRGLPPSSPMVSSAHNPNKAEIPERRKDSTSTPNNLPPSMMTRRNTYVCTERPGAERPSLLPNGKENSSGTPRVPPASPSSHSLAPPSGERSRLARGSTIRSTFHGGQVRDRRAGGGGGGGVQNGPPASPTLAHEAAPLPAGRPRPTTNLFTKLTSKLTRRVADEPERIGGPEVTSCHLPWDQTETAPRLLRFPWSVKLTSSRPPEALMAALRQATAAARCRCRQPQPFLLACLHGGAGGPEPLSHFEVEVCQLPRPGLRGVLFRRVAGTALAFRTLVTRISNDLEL
# [13] = target: T2, MAP/microtubule affinity-regulating kinase 4 (Homo sapiens); settings: at 1 µM
# [14] = target: Maternal embryonic leucine zipper kinase (Homo sapiens) (UniProt Q14680); settings: at 0.1 µM
# [15] = target: Maternal embryonic leucine zipper kinase (Homo sapiens) (UniProt Q14680); settings: at 1 µM
# [16] = target: MAP kinase-interacting serine/threonine-protein kinase 1 (Homo sapiens) (UniProt Q9BUB5); settings: at 0.1 µM
# [17] = target: MAP kinase-interacting serine/threonine-protein kinase 1 (Homo sapiens) (UniProt Q9BUB5); settings: at 1 µM
# [18] = target: MAP kinase-interacting serine/threonine-protein kinase 2 (Homo sapiens) (UniProt Q9HBH9); settings: at 0.1 µM
# [19] = target: MAP kinase-interacting serine/threonine-protein kinase 2 (Homo sapiens) (UniProt Q9HBH9); settings: at 1 µM
# [20] = target: Serine/threonine-protein kinase MARK2 (Homo sapiens) (UniProt Q7KZI7); settings: at 0.1 µM;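 also: mean percent inhibition of PAR-1Balpha kinase activity, reported from the GSK PKIS screen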
# Serine/threonine-protein kinase MARK2 (Homo sapiens), sequence (Q7KZI7 whole entry): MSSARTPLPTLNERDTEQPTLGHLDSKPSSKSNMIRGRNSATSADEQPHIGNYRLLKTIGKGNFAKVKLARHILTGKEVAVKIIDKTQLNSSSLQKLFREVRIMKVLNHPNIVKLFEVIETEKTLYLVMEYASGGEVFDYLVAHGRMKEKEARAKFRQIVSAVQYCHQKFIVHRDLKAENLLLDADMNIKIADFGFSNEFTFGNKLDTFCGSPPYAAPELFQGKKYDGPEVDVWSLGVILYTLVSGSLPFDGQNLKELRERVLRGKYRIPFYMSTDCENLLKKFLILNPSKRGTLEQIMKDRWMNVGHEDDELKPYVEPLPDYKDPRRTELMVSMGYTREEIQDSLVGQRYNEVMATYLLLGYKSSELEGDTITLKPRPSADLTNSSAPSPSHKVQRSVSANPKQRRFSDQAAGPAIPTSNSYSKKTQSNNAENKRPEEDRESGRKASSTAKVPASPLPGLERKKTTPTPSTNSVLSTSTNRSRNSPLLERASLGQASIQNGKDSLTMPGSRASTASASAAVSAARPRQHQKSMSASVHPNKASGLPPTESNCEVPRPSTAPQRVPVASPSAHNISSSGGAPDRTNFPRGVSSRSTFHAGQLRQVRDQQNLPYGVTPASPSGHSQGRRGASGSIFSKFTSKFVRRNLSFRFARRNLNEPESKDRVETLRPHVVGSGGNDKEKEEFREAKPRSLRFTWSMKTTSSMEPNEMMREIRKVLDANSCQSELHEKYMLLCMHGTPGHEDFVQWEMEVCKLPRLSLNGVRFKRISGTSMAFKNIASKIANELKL
# MAP kinase-interacting serine/threonine-protein kinase 1 (Homo sapiens), sequence (Q9BUB5 whole entry, looked up): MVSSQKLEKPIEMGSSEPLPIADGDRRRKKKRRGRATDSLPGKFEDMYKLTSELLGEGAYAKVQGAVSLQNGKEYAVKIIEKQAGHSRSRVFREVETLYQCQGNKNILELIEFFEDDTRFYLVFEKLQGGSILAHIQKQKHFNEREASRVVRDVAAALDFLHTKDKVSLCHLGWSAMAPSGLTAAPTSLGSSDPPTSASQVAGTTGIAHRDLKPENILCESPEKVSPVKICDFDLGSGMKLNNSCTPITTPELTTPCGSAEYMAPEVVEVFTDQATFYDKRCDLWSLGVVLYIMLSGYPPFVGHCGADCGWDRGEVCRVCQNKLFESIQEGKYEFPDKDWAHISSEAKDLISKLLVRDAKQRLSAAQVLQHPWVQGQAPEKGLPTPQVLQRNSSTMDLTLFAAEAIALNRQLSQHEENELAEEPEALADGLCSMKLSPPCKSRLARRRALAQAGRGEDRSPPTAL
# MAP kinase-activated protein kinase 2 (Homo sapiens), sequence (P49137 whole entry, looked up): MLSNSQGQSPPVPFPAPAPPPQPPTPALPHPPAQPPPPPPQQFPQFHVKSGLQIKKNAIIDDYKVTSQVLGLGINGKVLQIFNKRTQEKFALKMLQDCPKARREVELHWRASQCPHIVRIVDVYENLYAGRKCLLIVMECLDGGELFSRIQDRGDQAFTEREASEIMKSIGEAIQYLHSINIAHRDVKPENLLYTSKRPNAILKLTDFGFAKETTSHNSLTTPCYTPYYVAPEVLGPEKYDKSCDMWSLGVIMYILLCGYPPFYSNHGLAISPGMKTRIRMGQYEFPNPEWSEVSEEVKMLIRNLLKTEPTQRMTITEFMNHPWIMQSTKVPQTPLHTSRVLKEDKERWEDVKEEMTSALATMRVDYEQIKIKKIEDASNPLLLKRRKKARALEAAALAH
# Death-associated protein kinase 1 (Homo sapiens), sequence (P53355 whole entry, looked up): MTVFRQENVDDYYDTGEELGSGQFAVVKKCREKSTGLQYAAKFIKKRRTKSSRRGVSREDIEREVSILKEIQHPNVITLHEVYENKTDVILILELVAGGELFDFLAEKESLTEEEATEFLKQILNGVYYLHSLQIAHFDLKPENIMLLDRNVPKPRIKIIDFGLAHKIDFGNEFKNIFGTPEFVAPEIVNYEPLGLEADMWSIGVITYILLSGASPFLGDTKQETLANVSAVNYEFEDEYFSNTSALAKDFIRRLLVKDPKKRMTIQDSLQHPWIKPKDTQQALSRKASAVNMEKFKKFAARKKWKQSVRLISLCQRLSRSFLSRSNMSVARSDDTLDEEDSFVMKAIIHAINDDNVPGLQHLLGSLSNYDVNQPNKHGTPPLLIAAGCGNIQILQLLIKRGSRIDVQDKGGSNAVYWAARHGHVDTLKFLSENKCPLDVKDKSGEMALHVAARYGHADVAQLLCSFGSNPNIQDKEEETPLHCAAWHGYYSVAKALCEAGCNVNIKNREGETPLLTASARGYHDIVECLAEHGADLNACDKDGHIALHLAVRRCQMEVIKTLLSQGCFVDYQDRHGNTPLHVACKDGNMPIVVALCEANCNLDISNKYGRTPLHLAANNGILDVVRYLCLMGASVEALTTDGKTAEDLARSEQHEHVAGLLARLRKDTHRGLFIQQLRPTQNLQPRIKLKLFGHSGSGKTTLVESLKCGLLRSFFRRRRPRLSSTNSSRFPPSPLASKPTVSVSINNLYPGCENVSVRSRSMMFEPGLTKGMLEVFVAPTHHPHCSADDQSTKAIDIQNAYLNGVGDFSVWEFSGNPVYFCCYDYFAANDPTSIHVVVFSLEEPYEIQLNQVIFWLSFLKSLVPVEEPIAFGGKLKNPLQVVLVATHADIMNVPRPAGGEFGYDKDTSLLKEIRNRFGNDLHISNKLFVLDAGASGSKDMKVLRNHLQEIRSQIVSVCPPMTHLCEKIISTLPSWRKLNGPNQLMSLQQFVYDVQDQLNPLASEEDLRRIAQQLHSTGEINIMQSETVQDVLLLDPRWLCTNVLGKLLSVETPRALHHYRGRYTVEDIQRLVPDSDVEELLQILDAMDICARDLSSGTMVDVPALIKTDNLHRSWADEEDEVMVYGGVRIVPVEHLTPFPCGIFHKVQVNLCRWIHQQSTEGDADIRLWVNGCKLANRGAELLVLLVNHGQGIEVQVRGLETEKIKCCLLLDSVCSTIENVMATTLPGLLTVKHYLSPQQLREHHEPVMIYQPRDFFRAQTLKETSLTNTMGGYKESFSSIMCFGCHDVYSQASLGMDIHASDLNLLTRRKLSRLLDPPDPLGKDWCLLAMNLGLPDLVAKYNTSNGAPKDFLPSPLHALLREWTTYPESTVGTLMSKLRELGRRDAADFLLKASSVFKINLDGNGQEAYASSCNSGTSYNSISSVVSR
# MAP/microtubule affinity-regulating kinase 3 (Homo sapiens), sequence (P27448 whole entry, looked up): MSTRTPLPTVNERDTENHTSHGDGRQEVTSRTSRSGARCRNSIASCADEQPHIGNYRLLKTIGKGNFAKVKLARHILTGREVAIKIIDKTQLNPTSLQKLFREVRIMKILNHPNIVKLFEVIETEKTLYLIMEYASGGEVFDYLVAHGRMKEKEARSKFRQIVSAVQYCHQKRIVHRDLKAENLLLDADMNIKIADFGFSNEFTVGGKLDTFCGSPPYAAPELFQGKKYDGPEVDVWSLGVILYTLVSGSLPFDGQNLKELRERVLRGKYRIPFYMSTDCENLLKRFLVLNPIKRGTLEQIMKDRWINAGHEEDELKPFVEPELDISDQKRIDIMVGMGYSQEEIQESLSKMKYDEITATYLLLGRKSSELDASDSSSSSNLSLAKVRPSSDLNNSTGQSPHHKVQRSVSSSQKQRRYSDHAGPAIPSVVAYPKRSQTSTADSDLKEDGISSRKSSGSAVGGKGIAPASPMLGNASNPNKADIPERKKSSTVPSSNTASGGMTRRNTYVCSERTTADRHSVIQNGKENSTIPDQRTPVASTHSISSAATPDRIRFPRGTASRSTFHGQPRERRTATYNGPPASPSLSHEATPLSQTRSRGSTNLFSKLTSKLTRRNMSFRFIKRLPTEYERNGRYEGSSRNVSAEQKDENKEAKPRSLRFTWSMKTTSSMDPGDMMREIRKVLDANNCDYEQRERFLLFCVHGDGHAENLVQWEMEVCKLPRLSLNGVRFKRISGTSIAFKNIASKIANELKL
# MAP kinase-interacting serine/threonine-protein kinase 2 (Homo sapiens), sequence (Q9HBH9 whole entry, looked up): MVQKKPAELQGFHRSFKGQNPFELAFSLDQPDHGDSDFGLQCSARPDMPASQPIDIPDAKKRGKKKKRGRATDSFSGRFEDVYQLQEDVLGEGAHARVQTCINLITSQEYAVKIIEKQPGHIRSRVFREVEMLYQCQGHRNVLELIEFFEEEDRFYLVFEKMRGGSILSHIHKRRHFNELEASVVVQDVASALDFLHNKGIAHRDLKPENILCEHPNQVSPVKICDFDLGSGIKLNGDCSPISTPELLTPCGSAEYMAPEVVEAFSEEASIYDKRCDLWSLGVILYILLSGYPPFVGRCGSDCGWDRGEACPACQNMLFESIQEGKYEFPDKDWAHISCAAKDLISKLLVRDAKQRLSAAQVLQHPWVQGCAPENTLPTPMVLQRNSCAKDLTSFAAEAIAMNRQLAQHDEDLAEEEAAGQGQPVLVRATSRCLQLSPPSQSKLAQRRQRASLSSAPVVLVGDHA
# MAP kinase-activated protein kinase 3 (Homo sapiens), sequence (Q16644 whole entry, looked up): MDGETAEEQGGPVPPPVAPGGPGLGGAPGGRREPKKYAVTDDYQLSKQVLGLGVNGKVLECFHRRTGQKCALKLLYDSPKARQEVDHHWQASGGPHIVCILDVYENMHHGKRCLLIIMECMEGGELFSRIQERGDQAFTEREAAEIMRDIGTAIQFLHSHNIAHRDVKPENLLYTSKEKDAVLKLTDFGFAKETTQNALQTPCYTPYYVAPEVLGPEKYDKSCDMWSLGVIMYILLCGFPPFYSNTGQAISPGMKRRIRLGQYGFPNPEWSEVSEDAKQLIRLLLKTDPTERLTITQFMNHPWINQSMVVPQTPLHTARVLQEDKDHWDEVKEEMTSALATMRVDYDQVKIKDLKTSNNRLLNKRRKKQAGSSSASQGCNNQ
Structure (SMILES),inhibition [1] [%],inhibition [2] [%],inhibition [3] [%],inhibition [4] [%],inhibition [5] [%],inhibition [6] [%],inhibition [7] [%],inhibition [8] [%],inhibition [9] [%],inhibition [10] [%],inhibition [11] [%],inhibition [12] [%],inhibition [13] [%],inhibition [14] [%],inhibition [15] [%],inhibition [16] [%],inhibition [17] [%],inhibition [18] [%],inhibition [19] [%],inhibition [20] [%]
COc1cc(Nc2ncc3c(C)nc(-c4cccc(Oc5ccccc5)c4)n3n2)cc(OC)c1OC,11.9,0.71,0.09,3.12,3.35,8.12,7.79,1.87,6.76,3.73,29.3,1.25,3.17,3.48,10.8,0.32,0.56,0.07,1.2,0.41
O=C(Nc1ccc(Oc2ccc3[nH]c(NC(=O)c4ccccc4)nc3c2)cc1)Nc1cc(C(F)(F)F)ccc1F,5.19,-1.34,-0.03,1.97,1.81,4.88,16.7,2.51,5.14,3.79,22.9,0.56,3.1,3.83,2.36,3.79,21,2.44,22.1,-0.01
CN(C)CCOc1ccc(-c2cc(-c3ccc4c(c3)CCC4=NO)c(-c3ccncc3)o2)cc1,-1.18,-2.52,-1.37,-1.35,-1.61,-1.27,-1.84,-2.08,1.81,-5.74,-0.6,-0.26,0.68,-1.71,-1.71,1.14,5.12,0.16,2.71,-1.72
Fc1ccc(-c2nc3n(c2-c2ccncc2)CCS3)cc1,2.21,-0.75,-3.53,0.87,0.79,8.6,19.8,4.51,4.67,3.87,-0.12,2.4,3.63,4.86,6.72,1.57,4.14,-2.37,0.35,0.46
CNC(=O)c1cncc(/C=C/c2c(C)cccc2C)c1,0.45,-0.24,-2.53,0.41,-0.68,0.6,0.25,0.88,0.89,0.44,2,-0.27,1.46,-1.92,0.37,-0.2,8.06,0.57,5.36,0.03
Fc1ccc(-c2ncn(C3CCNCC3)c2-c2ccnc(Oc3ccc(Oc4ccccc4)cc3)n2)cc1,13.2,-0.37,2.31,5.15,7.84,37.5,46.2,2.1,4.13,2.76,2.05,0.75,2.59,6.35,11.1,1.1,1.53,0.72,1.76,2.71
NS(=O)(=O)c1ccc(N/N=C2\C(=O)Nc3ccc(-c4cnco4)cc32)cc1,-3.71,-5.27,-2.47,-0.59,0.18,-0.18,-0.48,2.3,15.6,2.61,17.4,4.35,26.1,5.8,32.9,1.41,7.87,2.14,8.88,1.73
NCc1ccc(-n2c(-c3nonc3N)nc3cnccc32)cc1,9.98,-0.49,2.47,1.78,1.8,4.33,4.65,6.36,23.2,5.76,22.6,4.49,13.3,33.9,88.2,4.41,13.6,1.06,10.1,4.09
CCC(=O)Nc1ccc(C)c(-c2ccc(C(=O)NCC3CC3)cc2)c1,-3.18,-0.58,0.48,0.77,1.21,6.24,20.1,0.75,1.92,-0.99,-1.15,1.46,2.23,5.17,8.13,2.05,2.8,0.52,1.17,0.59
CCS(=O)(=O)c1ccc(OC)c(Nc2ncc(-c3cccc(-c4ccccc4F)c3)o2)c1,-0.11,1.37,-3.8,0.06,-0.23,1.08,1.04,1.41,0.75,-0.41,7.39,1.24,1.22,1.52,3.29,1.34,4.69,0.34,3.99,-5.23
CCc1ccc(Oc2nccc(-c3c(-c4ccc(F)cc4)ncn3C3CCNCC3)n2)cc1,4.64,-0.57,1.55,1.96,3.67,36.5,37.5,3.13,7.96,3.13,7.86,2.89,4.67,6.32,5.64,2.17,4.48,3.36,3.52,1.93
CS(=O)(=O)CCNCc1ccc(-c2ccc3ncnc(Nc4ccc(OCc5ccccc5)c(Br)c4)c3c2)o1,2.27,-2.49,-1.71,1.3,0.14,3.07,2.03,1.99,1.61,3.89,-0.13,2.98,2.37,5.3,5.37,2.72,6.16,2.36,7.73,0.23
COc1cc(Nc2ncc3c(C)nc(-c4cccc(C(F)(F)F)c4)n3n2)cc(OC)c1OC,1.2,0.76,-1.04,1.86,2.09,4.68,5.16,2.7,15.5,1.84,7.63,1.28,7.81,13.1,63.1,3.56,7.34,2.94,6,0.26

# — ChEMBL document CHEMBL1961873, “Compounds: GSK PKIS; Assays: Nanosyn kinase panel” (2012)
